Test results reported in PubChem BioAssay AID720526 (National Center for Advancing Translational Sciences (NCATS), 2013).
Results filed as inconclusive are left out. Entries that show only a call come without a potency. The source made the active and inactive calls. Calls follow the shape of the dose curve; as a rule, active = well fitted activation curve with a large enough effect; inconclusive = small, poorly fitted or top-dose-only effect; inactive = no such curve, though single readings can be large or run the other way.

Assay: qHTS Assay for NPC1 Promoter Activators: Hit Validation Using Renila Luciferase Read-Out for NPC1
Details: Huh7 NPC1 promoter-luciferase reporter, luminescence, 24 h; series mostly up to 76.9 µM
Excerpt: Niemann Pick Type C (NPC) is a rare neurodegenerative lipidosis that is characterized by lipid storage in the endosomal/lysosomal system. Treatment modalities for this devastating disease are currently non-existent due to the severe obstacles associated with accessing the central nervous system with proteins or genes. The majority of mutations causing NPC disease are missense mutations that are distributed throughout the length of the NPC1 protein, with the most prevalent being the I1061T allele. Although NPC1 mutant proteins may be functional, they are typically trapped in the ER due to misfolding. […] We have developed and optimized a cell based renilla luciferase reporter assay in 1536 well format for the identification of up-regulators of the mutant Rab9 promoter. This assay presents data on the validation of hits from the primary screen, which used a firefly luciferase read-out. NIH Chemical Genomics Center [NCGC] NIH Molecular Libraries Probe Production centers Network [MLPCN] MLPCN Grant: MH089375 Assay Submitter (PI): Yiannis A. Ioannou
Huh7 cells stably expressing NPC promoter-luciferase will be seeded at 1,500 cells/well in 5 uL in 1,536-well white opaque plates with 23 nL/well of compound in DMSO solution. The assay plates will be incubated at 37 deg C for 24 hours, after which 3 uL/well BriteLite plus luciferase detection reagent mixture (Perkin Elmer) will be added. Luminescence signal will be measured in a ViewLux plate reader (Perkin Elmer) after a 10 minute incubation at the room temperature.
Potency is read from the fitted curve at half-maximal effect.

SMILES	Potency
COc1ccccc1C(=O)Nc1nnc(SCC(=O)NC2CCCC2)s1	inactive
COC(=O)c1ccccc1NC(=O)c1cc(-c2cccs2)on1	inactive
CCOC(=O)c1ccccc1NC(=O)CSc1nnc(Cc2cccn2C)n1-c1ccc(F)cc1	46.3 µM (active)
O=C(Nc1nc2ccc(F)cc2s1)c1ccc(N2CCCC2=O)cc1	inactive
CC1CCc2sc(C(=O)NNC(=S)NC3CC3)cc2C1 (stereo not given)	inactive
COC(=O)c1ccccc1NC(=O)c1ccc(-c2ccc(Br)cc2)o1	inactive
CCOc1cc(C2C(C#N)=C(N)Oc3n[nH]c(C)c32)ccc1OCCN1CCOCC1 (stereo not given)	inactive
COC(=O)c1ccc(NC(=O)c2ccc3nc(C)sc3c2)cc1	inactive
CCOC(=O)c1ccc(NC(=O)Oc2cc(C)c(Cl)cc2C(C)C)cc1	inactive
CC(C)(C)NC(=S)NNC(=O)c1ccc2ncccc2c1	inactive
CCOC(=O)c1ccc(-c2nnc(-c3ccc(Cl)cc3Cl)o2)cc1	inactive
Cc1ccc(S(=O)(=O)/N=C2\C=C(Nc3cccc(C(=O)O)c3)C(=O)c3ccccc32)cc1	inactive
O=C(CSc1ncccn1)Nc1cccc2ccccc12	inactive
NNC(=O)c1cccc(S(=O)(=O)Nc2cc(Cl)ccc2Cl)c1	inactive
Cc1cc(C)c2c(N)c(C(=O)Nc3ccc([N+](=O)[O-])cc3)sc2n1	inactive
Cc1ccc(NC(=O)c2c(O)c3ccccc3n(C)c2=O)nc1	inactive
COc1ccc(NC(=O)CN(C)C(=O)c2ccc(=O)[nH]c2)cc1	inactive
Cc1ccc2c(c1)sc1nc(=O)n(-c3ccccc3)c(=O)n12	inactive
O=C(NCCc1c[nH]c2ccccc12)C(=O)NCC(c1ccco1)N1CCN(c2ccccc2F)CC1 (stereo not given)	inactive
Cc1ccc(NC(=O)NC(=O)c2ccccc2)cc1F	inactive

SMILES	Potency
CC(C)(C)C(=O)N/C(N)=N/c1nc2ccccc2o1	inactive
O=C(NNC(=O)C1COc2ccccc2O1)c1ccccc1O (stereo not given)	inactive
CCC(=O)NC(=S)Nc1ccc(N2CCOCC2)cc1	inactive
O=C(CCN1C(=O)c2ccccc2C1=O)Nc1ccc(-c2nc3ccccc3s2)cc1	inactive
S=C1NCN(CCc2ccccc2)CN1Cc1ccccc1	inactive
Cc1c(C(O)CN2CCN(Cc3ccc4c(c3)OCO4)CC2)c2ccccc2n1C (stereo not given)	inactive
COCc1cc(C)nc(N/N=C/c2ccc(-c3ccc(Cl)cc3[N+](=O)[O-])o2)c1C#N	inactive
C=CCn1c(C)nnc1SCC(=O)Nc1nccs1	inactive
O=C(c1cc2cc([N+](=O)[O-])ccc2oc1=O)n1cccn1	inactive
Cc1ccc2nc(Nc3ccc(Cl)cc3)c3nncn3c2c1	inactive
Cc1ccc(NC(=O)c2ncc(Cl)c(Cl)c2Cl)cc1C	inactive
CCCNC(=O)C1CCN(S(=O)(=O)c2ccc3[nH]c(=O)ccc3c2)CC1	inactive
CCc1cc(C(=O)Nc2ccccc2)cs1	inactive
COc1cccc(NC(=O)CN2C(=O)CSc3ccc(S(=O)(=O)N4CCC(C)CC4)cc32)c1	inactive
COc1ccc(OC)c(S(=O)(=O)N2CCN3CCCC3C2)c1 (stereo not given)	32.8 µM (active)
O=C(CSc1nnc(-c2ccccc2)o1)Nc1ccccc1F	inactive
Cc1ccc(N=Cc2sc(O)c3ccccc23)c(C)c1	inactive
COCCNC(=O)CN1C(=O)NC(c2ccccc2)(c2ccccc2)C1=O	inactive
COC(=O)CSc1nc2cc3c(cc2cc1C#N)OCO3	inactive
Cc1ccc(C(=O)NC2CCN(CC(=O)Nc3c(C)cc(C)cc3C)CC2)cc1	inactive
